Data: PubChem BioAssay (EPA / NIEHS)
Results filed as inconclusive are left out. Active and inactive are the calls of the source. How the source made its calls: active means hit-call score of the fitted dose curve at least 0.9, where 1 is the maximum; inconclusive means response in the unintended direction; inactive means score below 0.9.

Each molecule was assayed against human RAR-related Orphan Receptor gamma (RORg), RORC (gene 6097) (UniProt P51449) (assay: ATG_RORg_TRANS: Attagene TRANS-FACTORIAL HepG2 Assay for human RAR-related Orphan Receptor gamma (RORg) (AID 2283011)).
Chain of human RAR-related Orphan Receptor gamma (RORg), RORC (gene 6097) (P51449 whole entry, looked up): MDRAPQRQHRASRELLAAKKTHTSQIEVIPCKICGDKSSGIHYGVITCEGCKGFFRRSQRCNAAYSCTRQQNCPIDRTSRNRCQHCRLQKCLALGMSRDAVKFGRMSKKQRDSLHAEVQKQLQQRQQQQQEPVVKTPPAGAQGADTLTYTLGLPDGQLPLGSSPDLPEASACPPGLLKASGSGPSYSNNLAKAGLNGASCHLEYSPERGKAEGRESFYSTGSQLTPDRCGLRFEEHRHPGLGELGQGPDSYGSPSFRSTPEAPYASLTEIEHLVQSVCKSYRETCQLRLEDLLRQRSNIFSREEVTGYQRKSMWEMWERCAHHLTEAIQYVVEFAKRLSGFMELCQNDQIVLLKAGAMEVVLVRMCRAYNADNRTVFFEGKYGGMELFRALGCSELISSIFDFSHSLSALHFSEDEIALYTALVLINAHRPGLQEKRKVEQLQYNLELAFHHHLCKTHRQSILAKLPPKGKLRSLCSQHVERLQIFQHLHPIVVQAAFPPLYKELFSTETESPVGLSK
Method: ATG_TRANS is a cell-based, multiplexed-readout assay that uses HepG2, a human liver cell line, with measurements taken at 24 hours after chemical dosing in a 24-well plate.ATG_RORg_TRANS is one of 30 assay component(s) measured or calculated from the ATG_TRANS assay. It is designed to make measurements of mRNA induction, a form of inducible reporter, as detected with fluorescence intensity signals by Reverse transcription polymerase chain reaction (RT-PCR) and Capillary electrophoresis technology.Data from the assay component ATG_RORg_TRANS was analyzed into 1 assay endpoint. This assay endpoint, ATG_RORg_TRANS, was analyzed in the positive analysis fitting direction relative to DMSO as the negative control and baseline of activity. Using a type of inducible reporter, measures of mRNA for gain-of-signal activity can be used to understand the reporter gene at the transcription factor-level as they relate to the gene RORC. Furthermore, this assay endpoint can be referred to as a primary readout, because this assay has produced multiple assay endpoints where this one serves a reporter gene function. To generalize the intended target to other relatable targets, this assay endpoint is annotated to the nuclear receptor intended target family, where the subfamily is orphan.
Human liver HepG2 cells are transiently transfected with multiple reporter transcription units (MRTUs) in 6-well plates using FuGene 6 reagent (Roche; 3 ml FuGene/1 mg DNA). The MRTU constructs are regulated by a cis-regulating element (promoter). […] A major difference between the CIS and TRANS system is that in CIS activities of endogenous TFs are measured, whereas the TRANS assay evaluates changes in activities of exogenous, chimeric NR-Gal4 proteins. […] At the end of 24 hour incubation, total RNA was isolated using TriZol reagent (Invitrogen). The isolated RNA is then reverse-transcribed using oligo(dT) primer and Mo-MLV reverse transcriptase (Invitrogen) with DNAse I (Ambion) treatment for 30 min. The one-tenth of the produced cDNA was amplified by PCR using Taq DNA polymerase (Invitrogen) and two reporter sequence-specific primers. The PCR products were fluorescently labeled by primer extension with 6-arboxyfluorescein (6-FAM) 5'-labeled reporter sequence-specific primer (2 min at 95 C, 20 s at 68 C and 10 min at 72 C) and these products were digested with 5U of HpaI (New England Biolabs) for 2h at 37 C. The fragments were purified using Qiaquick PCR columns (Qiagen), analyzed on an ABI 3130xL genetic analyzer (Applied Biosystems) with peak positions identified by using a set of X-rhodamine (ROX)-labeled MapMarker1000 molecular weight standards (BioVentures). The raw capillary electrophoresis data was processed using Attagraph software (Attagene).

SMILES	outcome
NC(=O)c1cccnc1	inactive
CC(=N[Si](C)(C)C)O[Si](C)(C)C	inactive
O=C(O)c1cc2ccccc2cc1O	inactive
CC(O)COCC(C)O (stereo not given)	inactive
C=C1CC/C=C(\C)CC[C@@H]2[C@@H]1CC2(C)C	inactive
CN(C)C(=O)Nc1ccccc1	inactive
CC(C)OB(OC(C)C)OC(C)C	inactive
CCOc1ccc(NC(C)=O)cc1	inactive
CC/C(=C(\c1ccccc1)c1ccc(OCCN(C)C)cc1)c1ccccc1	inactive
CC(=O)OC(C)(C)C1CC=C(C)CC1 (stereo not given)	inactive
C1CCCNCC1	inactive
C[C@]12CC[C@@H]3c4ccc(O)cc4CC[C@H]3[C@@H]1CC[C@@H]2O	inactive
CC(=O)c1ccc2ccccc2c1	inactive
CC=CC(=O)C1=C(C)C=CCC1(C)C	inactive
CCCCCCCCCC(=O)OCC	inactive
CC(C)(C)c1cc(CCC(=O)OCCSCCOC(=O)CCc2cc(C(C)(C)C)c(O)c(C(C)(C)C)c2)cc(C(C)(C)C)c1O	inactive
CC(=O)Oc1c(C)c(C)c2c(c1C)CC[C@@](C)(CCC[C@H](C)CCC[C@H](C)CCCC(C)C)O2	inactive
CCC(C)C1CCCCC1=O (stereo not given)	inactive
O=S1(=O)CC(Cl)(Cl)C(Cl)(Cl)C1	inactive
CC(=O)CCc1ccc(O)cc1	inactive

SMILES	outcome
CC(C)CCCC(C)(C)O	inactive
C=CCOCC(O)CO (stereo not given)	inactive
CC(C)Cc1ccccc1	inactive
CC(C)(O)CCc1ccccc1	inactive
O=C1OCc2ccccc21	inactive
CCCO	inactive
C#C[C@]1(O)CC[C@H]2[C@@H]3CCc4cc(O)ccc4[C@H]3CC[C@@]21C	inactive
CCCCOCC(C)OCC(C)O (stereo not given)	inactive
O=S1(=O)CC=CC1	inactive
CC(C)C(=O)OCC=Cc1ccccc1	inactive
CNC(=C[N+](=O)[O-])NCCSCc1ccc(CN(C)C)o1	inactive
CCCC1CCOC(C)S1 (stereo not given)	inactive
COc1ccccc1O	inactive
CCOC(=O)CC(C)C	inactive
O=Cc1ccccc1O	inactive
O=C1CCCCCCCCCCCC(=O)OCCO1	inactive
NC(N)=S	inactive
CCCC[N+](C)(CCCC)CCCC	inactive
Nc1cc([N+](=O)[O-])ccc1C(=O)O	inactive
CC(C)(C)c1ccc(S)cc1	inactive
